# Screening results: PubChem, The Scripps Research Institute Molecular Screening Center
# TTR transcr act: increases transthyretin transcription; 92,000 tested, 1.3% active; activation, % at 16.7 µM; SH-SY5Y TTR promoter Gaussia luciferase, luminescence; 100% = recombinant luciferase protein wells;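 active = activation above the mean of all tested compounds plus 3 SD, cut at about 9.5% in these data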;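 note: cells exposed to compounds for one day before reading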
# TTR inh HuH7: decreases TTR transcription in HuH7 cells in activator counter-screen; HuH7 TTR promoter-Gaussia luciferase reporter, luminescence; shares compounds with TTR transcr act; inhibition, % at 16.7 µM; 1,100 tested, 4% active; AID 1117279;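 active = average inhibition above the solvent-only control wells' mean plus 3 SD, cut at about 15% in these data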;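 note: inhibitors lower well luminescence so higher value means more inhibition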
# TTR act confirm: human TTR transcription activation, confirmation | SHSY5Y TTR promoter Gaussia luciferase, luminescence; 100% = purified Lucia enzyme wells, no cells | 1,100 tested, under 10 active | activation, % at 16.7 µM | AID 1117280 | shares compounds with TTR transcr act;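 active = mean activation above a set limit taken from the earlier primary screen, cut at about 11% in these data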
# Hits are given with their value; – = inactive. This is one part of a sample in which hits are shown more often than they occur.
SMILES,TTR transcr act,others
COc1cccc(-c2csc(N3CCN(Cc4ccccc4)CC3)n2)c1,10.0,TTR inh HuH7=–;TTR act confirm=–
Cc1nccc(-c2cccc(NC(=O)c3ccccc3Cl)c2)n1,–,
CCCCC(=O)Nc1cc(C)c(NC(=O)c2cccs2)cn1,–,
Cc1ccc(CC(=O)NC2CCCc3ccccc32)cc1C (stereo not drawn),–,
CCCNC(=O)c1ccc(SC)cc1OC,–,
CCN(CC)c1cccc(OC(=O)c2cccnc2Cl)c1,–,
CCc1ccc(Cn2c(=O)n(Cc3ccc(C(=O)NCCCOC)cc3)c(=O)c3ccccc32)cc1,–,
Cc1ccc(-c2n[nH]c(=S)n2/N=C/c2sccc2C)cc1,–,
O=C(CN1CCCC(O)C1)N1c2ccccc2Sc2ccc(C(F)(F)F)cc21 (stereo not drawn),–,
Cc1cc(C)n(CCCC(=O)O)n1,–,
c1ccc2cc3[nH]c(CNc4nc(N5CCOCC5)nc5c4ncn5-c4ccsc4)nc3cc2c1,–,
Cc1cccc(N2CCN(C(=O)c3cc(S(=O)(=O)N(C)C)ccc3Cl)CC2)c1C,–,
CCC(c1nnnn1Cc1ccco1)N(Cc1ccccc1OC)Cc1cc2cc(C)ccc2[nH]c1=O (stereo not drawn),–,
O=C(Cn1[nH]c(=O)c2ccccc2c1=O)Nc1ccc(-c2nnc3n2CCCCC3)cc1,12,TTR inh HuH7=–;TTR act confirm=–
Cc1cc(C)n(C(=O)Cn2nc(C)c(Cl)c2C)n1,–,
COC(=O)c1cnc(Nc2nc(C(N)Cc3ccccc3)cs2)nc1C(F)(F)F (stereo not drawn),–,
Cc1cc(OCC(=O)NC2CCN(Cc3ccccc3)CC2)c2c(C)cc(=O)oc2c1,–,
CC(C)(C)c1ccc2c(c1)OC(C(=O)N/N=C/c1ccc[nH]1)CO2 (stereo not drawn),–,
COC(=O)c1cnc(NNS(=O)(=O)c2ccc(Cl)cc2)nc1C(F)(F)F,11,TTR inh HuH7=–;TTR act confirm=–
COc1cccc(CNc2ccc(F)c(Cl)c2)c1O,13.2,TTR inh HuH7=–;TTR act confirm=–
COC(=O)C(C[N+](=O)[O-])C1=C(O)CC(C)(C)CC1=O (stereo not drawn),–,
COc1ccc(CN2C3=NC(c4ccccc4)CC(=O)N3/C(=C\c3ccccc3)C2c2ccccc2)c(OC)c1 (stereo not drawn),–,
COC(=O)[C@]12C[C@H](CC(=O)N3CCN(C(=O)C4CC4)CC3)C(=O)N(Cc3cccc4ccccc34)C1=C[C@H](C(C)C)O[C@@H]2C1CC1,–,
O=C(COc1ccccc1Cl)NCCCNC(=O)c1cnccn1,–,
COc1cccc(Cn2cc(COC(=O)N(C)Cc3ccccc3)nn2)c1,–,
SMILES,TTR transcr act,others
CN(CC(=O)Nc1ccccc1Br)C(=O)c1ccncc1,–,
O=C(NC1CCN(Cc2ccccc2)CC1)c1ccccc1Cl,–,
Cc1cc2nc(-c3ccco3)cc(C(F)(F)F)n2n1,–,
O=C1CCCc2c1nc(-c1ccc(F)cc1)n2O,–,
Cn1cccc1/C=N/NC(=O)Cc1ccccc1,–,
CN(C)S(=O)(=O)c1cccc(NC(=O)COC(=O)c2cn(-c3ccccc3)nc2-c2ccccc2)c1,15.3,TTR inh HuH7=–;TTR act confirm=–
CNc1nc(N)c([N+](=O)[O-])c(Nc2cccc(OC)c2)n1,–,
CCCc1cc(Nc2ccc(C)cc2)n2ncnc2n1,–,
CSc1ccc(S(=O)(=O)NCC(=O)OCC(=O)N(C)C2CCCCC2)cc1[N+](=O)[O-],–,
CCn1cnc2cc(NCc3cccc(OC)c3O)ccc21,–,
Cc1c(C(=O)O)cnc2cc(-c3ccc(Cl)cc3)nn12,–,
Cc1cc(NC(=O)CSCC(=O)N(C)Cc2ccc(F)cc2)no1,12.9,TTR inh HuH7=–;TTR act confirm=–
CCOC(=O)C(Cc1ccccc1)CP(=O)(OC)[C@@H](C)NC(=O)OCc1ccccc1 (stereo partly drawn),–,
O=C1CSCC(=O)N1c1ccccc1,34,TTR inh HuH7=–;TTR act confirm=–
CCc1ccccc1NC(=O)C1CCCN1S(=O)(=O)c1ccc2c(c1)n(C)c(=O)c(=O)n2C (stereo not drawn),18,TTR inh HuH7=–;TTR act confirm=–
CCN1C(=O)[C@H]2[C@H]3CN=C(SCC4CC4)N3[C@@](CC)(C(=O)OC)[C@H]2C1=O,–,
CCC(c1nnnn1-c1c(C)cccc1C)N1CCN(c2ccccn2)CC1 (stereo not drawn),–,
CC(=O)c1cnc2cc(-c3ccc(Cl)cc3)nn2c1C,12.3,TTR inh HuH7=–;TTR act confirm=–
CCOC(=O)C(Cc1ccccc1)NC(=O)CNC(=O)CNC(=O)OCc1ccccc1 (stereo not drawn),–,
CCC(=O)OCCCN1CCC2(CCCCC2)C1=O,–,
O=C(NC1CCCCN(Cc2cccc(Cl)c2)C1=O)c1ccc(Cl)cc1Cl (stereo not drawn),–,
